High-throughput results (PubChem BioAssay)
ULK1 primary = ULK1 kinase inhibitors, primary screen, biochemical, AlphaScreen | inhibition, % at 5.96 µM | 1.9% of 30,000 active | AlphaScreen Atg13 phosphorylation by ULK1, luminescence | Serine/threonine-protein kinase ULK1 (Homo sapiens), O75385 | AID 1259251, 2017; in the data active = inhibition above about 43%
ASK1 primary = ASK1 kinase inhibitors, primary screen, biochemical, AlphaScreen | Mitogen-activated protein kinase kinase kinase 5 (Homo sapiens), Q99683 | AlphaScreen MKK6 phosphorylation by ASK1, luminescence | inhibition, % at 7.44 µM | 0.99% of 22,000 active | AID 1159602, 2016; in the data active = inhibition above about 35%
Hits are given with their value; . = inactive; / = no result shown. The list is not random: actives were taken first. Their share in the collection is about 2.5%.

SMILES	ULK1 primary	ASK1 primary
COc1ccc(N2CCn3c(SCC(=O)Nc4ccc(Cl)cc4)nnc32)cc1	.	/
COc1cccc(CCNC(=O)c2cn3cc(-c4cn[nH]c4)ccc3n2)c1	.	.
c1ccc(Nc2ccnn2-c2ccnc(Nc3ccc(N4CCOCC4)cc3)c2)cc1	.	.
CC(=O)c1cccc(-c2nc(NCc3cccnc3)c3[nH]cnc3n2)c1	54.3	.
Cc1ccc(-c2cccc3cnc(Nc4cccc(C(=O)N5CCCC5)c4)nc23)cn1	51	.
CC(C)n1c(N2CCCC2CO)nc2c(NC3CCN(Cc4ccccc4)CC3)ncnc21 (centres undefined)	.	.
Nc1nccc(-c2ccc3nc(C4COc5ccc(Cl)cc5C4)oc3c2)n1 (centres undefined)	.	.
Cc1ccc(-c2cccc3cnc(Nc4ccc(C(=O)N5CCN(C)CC5)cc4)nc23)cn1	58	.
c1ccc(Nc2ccnc(-c3csc4ccccc34)n2)cc1	.	.
Cc1nc(C)n(-c2ccc(Nc3ncc4ccc(-c5cn[nH]c5)cc4n3)cc2)n1	.	.
O=C(Nc1ccc(N2CCOCC2)cc1)c1csc(Nc2ncccn2)n1	53	.
COc1ccc(CCNc2nc(Nc3ccc(C(F)(F)F)cc3)nc3c2ncn3-c2ccsc2)cc1	.	.
FC(F)(F)c1ccc(Cn2cnc3c(NCc4cccc(C(F)(F)F)c4)nc(Nc4ccccc4)nc32)cc1	.	.
c1cc(OCCN2CCCCC2)cc(-c2n[nH]c3ccc(-c4ncn[nH]4)cc23)c1	44.9	.
COc1cc2nc(Nc3ccc(N4CCOCC4)cc3)nc(NCCCN3CCCC3=O)c2cc1OC	.	.
O=C(NCc1cccnc1)c1cnc(NCCN2CCOCC2)s1	.	.
COc1ccc(-c2cnc(SCC(=O)Nc3cc(C)ccc3C)n2C)cc1	.	/
O=C(Nc1ccc(N2CCOCC2)cc1)c1cccc(Nc2ccc3ncccc3c2)n1	46	.
c1ccc(-n2cnc3c(NCc4cccnc4)nc(Nc4cccnc4)nc32)cc1	.	.
CC(C)n1cnc2c(Nc3ccccc3)nc(-c3ccc(C(=O)NC4CC4)cc3)nc21	.	.
COc1ccc(CCNc2nc(Nc3nc4ccccc4n3C)nc3c2ncn3C2CCCCC2)cc1	.	.
NCC(O)c1ccc(O)c(O)c1 (centres undefined)	80.3	/
CNC(=O)c1cc(F)ccc1Nc1cc(Nc2cc(-c3cncnc3)nc(C)n2)ncc1C(F)(F)F	58	.
COc1cc2nc(Nc3cc(OC)c(OC)c(OC)c3)nc(NC3CC3)c2cc1OC	.	.
CNC(=O)c1ccccc1Nc1cc(Nc2ccc(-c3cncnc3)cc2OC)ncc1C(F)(F)F	86	.
SMILES	ULK1 primary	ASK1 primary
Cc1ncn(-c2ccc(Nc3ncc(C)c(Nc4ccccc4C(N)=O)n3)cc2)n1	72.3	.
c1ccc(Nc2nc(Nc3ccc(N4CCOCC4)cc3)c3[nH]cnc3n2)nc1	.	.
CCCNc1ccnc(Nc2cc(OC)c(OC)c(OC)c2)n1	.	.
CCCNc1nc(Nc2nccc3ccccc23)nc(N(CC)CC)n1	.	.
NC(=O)c1ccccc1Nc1cc(Oc2ccccc2F)ncc1C(F)(F)F	.	.
COc1ccc(-c2ncc(C)c(Nc3cc(OC)c(OC)c(OC)c3)n2)cc1	67	.
NC(Cc1ccccc1)c1nc2ccc(-c3cccc4ncccc34)cc2[nH]1 (centres undefined)	.	.
c1cncc(Nc2nc(NC3CC3)c3[nH]cnc3n2)c1	60	.
Cc1ccc(-c2ncn(-c3ccc(Nc4nccc(-c5ccc(NS(C)(=O)=O)cc5)n4)cc3)n2)cn1	.	.
CCCS(=O)(=O)NCCS(=O)(=O)N1CCN(c2ccccc2)CC1	.	/
Cc1ncn(-c2ccc(Nc3nccc(-c4ccc(C#N)c(N5CCCC5)c4)n3)cc2)n1	.	.
O=C(Nc1ccc(N2CCOCC2)cc1)c1cnc(NCCCN2CCCC2=O)s1	56	.
CC12C=CC(=O)C=C1CC[C@@H]1[C@@H]2[C@@H](O)CC2(C)[C@H]1CC[C@]2(O)C(=O)COC(=O)CCC(=O)O (some centres undefined)	.	/
Oc1ccc(CCNc2nc(N3CCN(Cc4ccc5c(c4)OCO5)CC3)nc3c2ncn3-c2ccccc2)cc1	.	.
Cn1cc(-c2ccc3cnc(Nc4ccc(-n5cnc(N6CCOCC6)n5)cc4)nc3n2)cn1	.	.
O=C(O)CCCC[C@H]1SC[C@H]2NC(=O)N[C@H]21	100	/
Cc1ncn(-c2ccc(Nc3nccc(-c4ccc(N5CCCC(CO)C5)c(C#N)c4)n3)cc2)n1 (centres undefined)	65	.
c1ccc(-c2nc(NCCCN3CCOCC3)cc(-c3cccnc3)n2)nc1	.	/
Cn1ncc2cc(Nc3ncc4ccc(-c5cn[nH]c5)cc4n3)ccc21	75	.
c1ccc(CN2CCC(Nc3nc(Nc4ccccc4)nc4c3ncn4-c3ccsc3)CC2)cc1	.	.
O=C(Nc1ccc(N2CCOCC2)cc1)c1cc(N2CCc3ccccc3C2)nc2ccccc12	50	.
CC(=O)Nc1ccccc1Nc1cc(Nc2ccc3c(c2)CC(=O)N3)ncc1C(F)(F)F	82.2	.
CS(=O)(=O)Nc1ccc(-c2ccnc(Nc3ccc(C(O)(C(F)(F)F)C(F)(F)F)cc3)n2)cc1	.	.
Cc1cc(Nc2ccc(OCCN3CCCCC3)cc2)nc(-c2cccc(OC(F)(F)F)c2)n1	.	.
O=C(Nc1ccc(N2CCOCC2)cc1)C1CCN(c2ccc(Nc3ccc4ncccc4c3)nn2)CC1	49.5	.
SMILES	ULK1 primary	ASK1 primary
Cc1ccc(-c2cccc3cnc(Nc4ccc(C(=O)N5CCOCC5)cc4)nc23)cn1	58	.
CC(=O)c1cccc(-c2cc(NCCOc3ccccc3)ncn2)c1	.	.
N#Cc1cc(-c2ccnc(Nc3ccc(-n4cnc(N5CCC(O)CC5)n4)cc3)n2)ccc1N1CCC(O)CC1	72	.
COc1ccc2c(c1)CC(C(=O)Nc1ccc(-c3ccncc3)cc1OCCN1CCCC1=O)CO2 (centres undefined)	.	.
O=C(NC1CC1)c1ccc2cncc(-c3ccsc3)c2n1	.	/
c1ccc(Nc2nc(N3CCc4ccccc4C3)nc3c2ncn3-c2ccccc2)cc1	.	.
CCN(CC)c1nc(Nc2ccc(N3CCOCC3)cc2)nc(N2CCC(N3CCOCC3)CC2)n1	.	.
Cc1cc(Nc2ccc(N3CCOCC3)cc2)nc(Nc2ccncc2)n1	.	.
OC1CCC(Nc2nc(Nc3ccccc3)c3ncn(-c4ccccc4)c3n2)CC1 (centres undefined)	.	.
NC(Cc1ccccc1)C(=O)N1CC(=O)Nc2ncc(-c3ccncc3)cc21 (centres undefined)	.	.
COc1cc(Nc2nc(NCCc3ccc(O)cc3)c3[nH]cnc3n2)cc(OC)c1OC	75.1	.
O=C1CCCN1CCn1cnc2c(NC3CCN(Cc4ccccc4)CC3)nc(-c3cccs3)nc21	.	.
CS(=O)(=O)c1ccc(NCc2ccccc2)cc1	.	/
FC(F)(F)c1ccc(Cn2cnc3c(Nc4ccccc4)nc(NC4CCN(Cc5ccccc5)CC4)nc32)cc1	.	.
c1cn(-c2ccc(Nc3nc(NC4CC4)c4ncn(-c5ccsc5)c4n3)cc2)cn1	53	.
NS(=O)(=O)c1ccc(Nc2nccc(-c3ccc(Nc4ccccc4)cc3)n2)cc1	.	.
Nc1cccc(-c2nc(NCc3ccccc3)c3[nH]cnc3n2)c1	.	.
COc1cc(/C=N/Nc2nncn2/N=C/c2ccc(O)c(OC)c2)ccc1O	51.4	/
Cn1c(Nc2nc(NCCOc3ccccc3)c3ncn(C4CCCCC4)c3n2)nc2ccccc21	52.3	.
CCC(=O)Nc1ccc(C(=O)NNC(=O)c2ccc(Cl)cc2Cl)cc1	.	/
CC(C)n1cnc2c(Nc3ccccc3)nc(NC3CCC(O)CC3)nc21 (centres undefined)	56	.
